“And” between values parts separate entries of the source, which are not always exact repeats. Identical values can stand only once. The whole screen tested about 350,000 compounds, of which about 1,200 (0.34%) were called active. A call without a number means that no potency is given here. Inconclusive results (about 3%) are left out. The call rests on the fitted dose curve; in most records, active means well fitted inhibition curve with a large enough effect; inconclusive means small, poorly fitted or top-dose-only effect; inactive means no such curve, though single readings can be large or run the other way. This excerpt belongs to a sample that is enriched for actives. Some compounds were tested as several samples or in several runs, with calls that do not always agree.
Molecular target: DNA repair nuclease/redox regulator APEX1 (Homo sapiens) (UniProt P27695)
Assay: qHTS Assay for Inhibitors of the Human Apurinic/apyrimidinic Endonuclease 1 (APE1); further: nearly all actives have a fitted effect of over 55% in size
Conditions: recombinant APE1, TAMRA/BHQ-2 abasic DNA cleavage fluorescence; series mostly up to 65.8 µM
Description: The apurinic/apyrimidinic endonuclease APE1 is the primary mammalian enzyme responsible for the removal of abasic (or AP) sites in DNA and functions centrally in the base excision DNA repair (BER) pathway. […] Thus, targeting APE1 could improve the efficacy of current treatment paradigms by promoting selective sensitization or protection of diseased and normal cells, respectively.
Inhibition of APE1 activity was screened by utilizing double-stranded short substrate containing tetrahydrofuran (THF) abasic site labeled with rhodamine-type fluorophore (TAMRA) at the 5'-end and with non-fluorescent Black Hole Quencher-2 (BHQ-2) at the opposing 3'-end. An increase in the fluorescence intensity due to incision of the abasic site by APE1 was used to measure the enzyme activity.
NIH Chemical Genomics Center [NCGC]
NIH Molecular Libraries Probe Centers Network [MLPCN]
Assay Provider: David M. Wilson, III, National Institute on Aging, NIH
Three uL of enzyme solution (0.75 nM APE1 final concentration) was dispensed to 1536-well Greiner black solid bottom plates. […] The plates were incubated for 15 min at room temperature, and then 1 uL of substrate solution (50 nM final concentration of TAMRA/BHQ-2) was added to start the reaction. The plates were immediately transferred into ViewLux High-throughput CCD imager (Perkin-Elmer) in order to measure the reaction progress in kinetic mode (three reads every 60 seconds) using 525 nm excitation and 598 nm emission fluorescence protocol. The fluorescence intensity difference between the third and the first time points was used to compute reaction progress. Results were normalized to buffer only columns and NSC13755 positive controls and negative control DMSO treated wells.
Potency means the concentration at half of the fitted maximal effect.

Chain of DNA repair nuclease/redox regulator APEX1 (Homo sapiens) (P27695 whole entry, looked up): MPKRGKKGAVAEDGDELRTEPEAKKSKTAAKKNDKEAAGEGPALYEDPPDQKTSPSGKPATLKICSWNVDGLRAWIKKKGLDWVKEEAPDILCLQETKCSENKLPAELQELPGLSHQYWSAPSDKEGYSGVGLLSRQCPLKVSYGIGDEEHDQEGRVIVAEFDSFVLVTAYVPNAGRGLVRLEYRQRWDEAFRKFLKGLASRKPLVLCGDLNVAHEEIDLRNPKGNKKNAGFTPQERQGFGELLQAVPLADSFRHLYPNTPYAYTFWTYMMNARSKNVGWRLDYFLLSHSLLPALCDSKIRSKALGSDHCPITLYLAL

SMILES	Potency	activity change, negative = inhibition
N#CCCCl	inactive	–
NCCCCC(N)C(=O)O (stereo not given)	inactive	–
CC(=O)[O][Sn]([c]1ccccc1)([c]1ccccc1)[c]1ccccc1	inactive	–
CC(CCn1cccn1)NC(=O)CCc1nnc(CCc2ccccc2)o1 (stereo not given)	inactive	–
C[C@H]1C/C=C/[C@@H]2[C@@H]3O[C@]3(C)[C@@H](C)[C@H]3[C@H](Cc4ccccc4)NC(=O)[C@]32OC(=O)O/C=C/[C@](C)(O)C1=O	inactive	–
CCN(CC)c1nc(C)cc(OP(=S)(OC)OC)n1	inactive	–
N#CC(C#N)=Cc1cc(O)c(O)c([N+](=O)[O-])c1	5.62 µM (active)	–
CC(C)Nc1nc(Cl)nc(NC(C)C)n1	inactive and 22.4 µM (active)	–
CCCCCCCCCCCCN=C(N)N	inactive	–
CC(C)(C)C(O)(CCc1ccc(Cl)cc1)Cn1cncn1 (stereo not given)	inactive	–
ClC(Cl)=C(Cl)C(Cl)=C(Cl)Cl	inactive	–
CC(C)COC(=O)n1c(=O)oc2ccc(S(=O)(=O)N3CCCCC3)cc21	inactive	–
CC[N+](C)(CC)CCC[n+]1c(-c2ccccc2)c2cc(N)ccc2c2ccc(N)cc21	2.12 µM (active)	–
COc1ccc(N2C(=O)/C(=C/c3ccco3)C(=O)NC2=S)cc1	0.67 µM (active)	–
CN(C)C1C(=O)C(C(N)=O)=C(O)[C@@]2(O)C(=O)C3=C(O)c4c(O)cccc4[C@@](C)(O)C3C[C@@H]12 (stereo not given in full)	inactive	–
CCc1ccc(C2C(C#N)=C(N)Oc3n[nH]c(CC(=O)OC)c32)cc1 (stereo not given)	inactive	–
C[C@]12CC[C@@H]3C(=CCc4cc(O)ccc43)[C@@H]1CCC2=O	inactive	–
Cc1c(C(=O)O)cccc1-n1c(C)cc(/C=C2\C(=O)NC(=O)N(c3ccc4c(c3)OCO4)C2=O)c1C	14.1 µM (active)	–

SMILES	Potency	activity change, negative = inhibition
Cc1nc(SCC(=O)NC2CCCC2)[nH]c(=O)c1C	–	63.8% [at 12.4 µM] (inactive)
CC(C)CC(C)Nc1ccc(Nc2ccccc2)cc1 (stereo not given)	inactive	–
CC(C)(c1ccccc1)c1ccc(O)cc1	inactive	–
Clc1ccccc1	inactive	–
CCOc1cc(N2CCOCC2)c(OCC)cc1NC(=O)C1=NN(c2cccc(C)c2)C(=O)CC1	inactive	–
CCCCC#N	inactive	–
O=C(OCC1O[C@@H](OC(=O)c2cc(O)c(O)c(O)c2)[C@@H](OC(=O)c2cc(O)c(O)c(O)c2)[C@@H](OC(=O)c2cc(O)c(O)c(O)c2)[C@@H]1OC(=O)c1cc(O)c(O)c(O)c1)c1cc(O)c(O)c(O)c1 (stereo not given in full)	0.0112 µM (active)	–
O=c1cc(-c2ccc(O)cc2)oc2c([C@@H]3O[C@H](CO)[C@@H](O)[C@H](O)[C@H]3O)c(O)cc(O)c12	8.91 µM (active)	–
C=CCOC(=O)c1ccccc1C(=O)OCC=C	inactive	–
CC(=O)c1ccc(-c2ccc(Cn3c(C)nc4cc(N)c(C)nc43)cc2)cc1	inactive	–
ClCCBr	inactive	–
N#Cc1cc(Br)c(O)c(Br)c1	inactive	–
Cc1cc(-c2n[nH]c(=S)n2-c2ccc(C)c(C)c2)no1	inactive	–
CC(Cl)Cl	inactive	–
Cc1ccnc(-n2c(C)cc(/C=C3\C(=O)NC(=S)N(C)C3=O)c2C)c1	inactive	–
CCC12CCN(CCc3ccccc3)CC1Oc1c(O)cccc12 (stereo not given)	inactive	–
C=CC#N	inactive	–
